Compounds without any hit were thinned out: in the full panel of roughly 83,000, 20% have a hit.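 Testing used 96-well plates and a 48-hour single-concentration exposure. Example: -40 means 40% of the starting cells died.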 Unmarked numbers belong to inactive results. Calls of active or inactive are those of the source. The calls were made as follows: active = growth percent below 10; inactive = the rest.

Among the test systems are HCT-15 colon; HT29 colon; SNB-75 CNS; SNB-19 CNS; U251 CNS; PC-3 prostate; SK-MEL-5 melanoma; UACC-62 melanoma; LOX IMVI melanoma; SK-MEL-28 melanoma; SK-MEL-2 melanoma; EKVX NSCLC; SN12C renal; UO-31 renal; TK-10 renal; ACHN renal; CAKI-1 renal; A498 renal; CCRF-CEM leukemia; MOLT-4 leukemia.
Common to all, as to assay: NCI-60 one-dose screen, 48 h (100 = growth as untreated, 0 = no growth, -100 = all killed)
Conditions in all cases: 10 µM unless noted

Regarding `Cc1ccc(-c2nc3nc(-c4ccccc4)nc(N4CCNCC4)c3o2)cc1`, the growth in the assay on HCT-15 colon was -77% (active); with HT29 colon, -74.4% (active); with SNB-75 CNS, -90.7% (active); with SNB-19 CNS, -80.6% (active); in the assay on U251 CNS it was -90.2% (active); in the assay with PC-3 prostate, -81.6% (active). Besides, the growth with SK-MEL-5 melanoma is -95.8% (active); in the assay with UACC-62 melanoma, -87.8% (active); in the assay with LOX IMVI melanoma, -78.6% (active); in the assay on SK-MEL-28 melanoma it was -90.1% (active); with SK-MEL-2 melanoma, -92.7% (active); in the assay with EKVX NSCLC, -65.5% (active). In addition, the growth was -78.3% (active) in the assay with SN12C renal; -91.8% (active) in the assay on UO-31 renal; -96.5% (active) with TK-10 renal; -97.2% (active) in the assay with ACHN renal; -99% (active) in the assay with CAKI-1 renal; -88.7% (active) with A498 renal. Also, the values for the growth with CCRF-CEM leukemia and in the assay with MOLT-4 leukemia were -69.3% (active) and -69.2% (active), respectively.

As for `O=C1Nc2ccc(Br)cc2/C1=N/c1n[nH]c(=S)s1`, the growth in the assay on HCT-15 colon was 99.1%; in the assay on HT29 colon, 104%; in the assay on SNB-75 CNS, 74.5%; in the assay on SNB-19 CNS it was 101%; in the assay with U251 CNS it was 96.2%; in the assay with PC-3 prostate, 95%. Moreover, the growth in the assay with SK-MEL-5 melanoma was 97.6%; with UACC-62 melanoma, 93.2%; in the assay with LOX IMVI melanoma, 90.3%; with SK-MEL-28 melanoma, 114%; in the assay with SK-MEL-2 melanoma, 105%; in the assay on EKVX NSCLC, 100%. Further, the growth is 96.6% with SN12C renal; 86.4% with UO-31 renal; 104% in the assay on TK-10 renal; 96.3% in the assay with ACHN renal; 74.6% in the assay on CAKI-1 renal; 92.4% with A498 renal. Also, the values for the growth in the assay with CCRF-CEM leukemia and in the assay on MOLT-4 leukemia were 104% and 100%, respectively.

With `C[C@]12CC[C@@H]3c4ccc(O)c([N+](=O)[O-])c4CC[C@H]3[C@@H]1CCC2=O`, the growth is 94.4% with HCT-15 colon; 95.5% with HT29 colon; 58.1% with SNB-75 CNS; 107% in the assay with SNB-19 CNS; 93.2% with U251 CNS; 97% in the assay with PC-3 prostate. Further, the growth was 82.3% in the assay on SK-MEL-5 melanoma; 87.3% with UACC-62 melanoma; 90.7% with LOX IMVI melanoma; 115% with SK-MEL-28 melanoma; 107% in the assay on SK-MEL-2 melanoma; 58.5% in the assay on EKVX NSCLC. Also, the growth in the assay with SN12C renal is 101%; in the assay with UO-31 renal it was 81.5%; in the assay with TK-10 renal, 89%; in the assay with ACHN renal, 94.1%; in the assay on CAKI-1 renal, 72.7%; with A498 renal, 141%. Moreover, the growth in the assay on CCRF-CEM leukemia was 110%; in the assay on MOLT-4 leukemia, 80.4%.

Consider `C#CCOc1ccc2ncnc(Nc3ccc(NC(=O)CCl)cc3)c2c1`, for which the growth with HCT-15 colon is -32.4% (active); in the assay with HT29 colon, -60% (active); in the assay on SNB-75 CNS, 42%; in the assay on SNB-19 CNS, -22.2% (active); in the assay on U251 CNS it was -83.7% (active); in the assay on PC-3 prostate it was 6.66% (active). Also, the growth in the assay on SK-MEL-5 melanoma was -90.6% (active); in the assay on UACC-62 melanoma it was -10.1% (active); in the assay with LOX IMVI melanoma it was -80.1% (active); with SK-MEL-28 melanoma, 36.2%; in the assay on SK-MEL-2 melanoma, -7.65% (active); in the assay with EKVX NSCLC, -0.0323% (active). Moreover, the growth in the assay with SN12C renal is -13.2% (active); in the assay with UO-31 renal, -25.8% (active); in the assay with TK-10 renal, 1.64% (active); in the assay on ACHN renal, -51.2% (active); in the assay with CAKI-1 renal it was 35.8%; in the assay on A498 renal, 55.9%. Also, the growth in the assay with CCRF-CEM leukemia is -23.7% (active); in the assay with MOLT-4 leukemia it was -8.27% (active).

For the compound `CCOC(=O)Cn1c(O)c(N=Nc2ccc(S(N)(=O)=O)cc2)c2cc(Br)ccc21`, the growth in the assay on HCT-15 colon was 85.4%; in the assay on HT29 colon it was 63.7%; in the assay on SNB-75 CNS it was 78%; with SNB-19 CNS it was 91.4%; in the assay on U251 CNS, 86.2%; in the assay with PC-3 prostate, 70.8%. Besides, the growth with SK-MEL-5 melanoma is 88.3%; with UACC-62 melanoma, 83.3%; in the assay with LOX IMVI melanoma, 86%; with SK-MEL-28 melanoma, 85.2%; in the assay on SK-MEL-2 melanoma it was 88.8%; with EKVX NSCLC, 83.3%. Also, the growth is 88.2% in the assay with SN12C renal; 87.5% in the assay with UO-31 renal; 86.4% in the assay with TK-10 renal; 84.8% in the assay with ACHN renal; 86.4% in the assay on CAKI-1 renal; 91.4% with A498 renal. The growth was 53.4% in the assay on CCRF-CEM leukemia and 77% with MOLT-4 leukemia.

With `COC1=CC(c2ccc[nH]2)=N/C1=C\c1[nH]c(C)c(C(=O)OCc2ccccc2)c1C`, the growth was -35.4% (active) in the assay on HCT-15 colon; -19.4% (active) with HT29 colon; -21.4% (active) in the assay with SNB-75 CNS; 18.5% in the assay with SNB-19 CNS; -47% (active) with U251 CNS; 10.4% with PC-3 prostate. Also, the growth with SK-MEL-5 melanoma is -99.5% (active); in the assay on UACC-62 melanoma, -52.6% (active); in the assay with LOX IMVI melanoma, -90.6% (active); in the assay with SK-MEL-28 melanoma, -59.4% (active); in the assay on SK-MEL-2 melanoma, -63.1% (active); with EKVX NSCLC it was -33.5% (active). The growth in the assay on SN12C renal is -29.4% (active); in the assay with UO-31 renal, -87.9% (active); with TK-10 renal, -4.94% (active); with ACHN renal, -86.1% (active); with CAKI-1 renal it was -40.7% (active); in the assay with A498 renal, -37.7% (active). Besides, the growth was 13.4% in the assay with CCRF-CEM leukemia and -7.67% (active) in the assay on MOLT-4 leukemia.

Regarding `O=C(Cn1c2c(c3ccccc31)CCCC2)Nc1ccc(-c2nc3ccccc3s2)cc1`, the growth in the assay with HCT-15 colon was 101%; in the assay with HT29 colon, 107%; in the assay on SNB-75 CNS, 106%; with SNB-19 CNS, 100%; in the assay on U251 CNS, 96.9%; in the assay with PC-3 prostate, 94.7%. Further, the growth in the assay on SK-MEL-5 melanoma is 93.6%; with UACC-62 melanoma it was 90.1%; with LOX IMVI melanoma it was 79.9%; in the assay with SK-MEL-28 melanoma, 103%; with SK-MEL-2 melanoma, 98.6%; with EKVX NSCLC, 108%. Besides, the growth with SN12C renal was 103%; in the assay on UO-31 renal, 92.6%; in the assay on TK-10 renal it was 98.9%; in the assay with ACHN renal, 112%; with CAKI-1 renal, 100%; in the assay with A498 renal it was 94%. Also, the figures for the growth with CCRF-CEM leukemia and in the assay with MOLT-4 leukemia were 93.2% and 98.8%, respectively.

Consider `N#Cc1c(-c2cccs2)cc(-c2cccnc2)[nH]c1=O`, for which the growth in the assay on HCT-15 colon was 102%; with HT29 colon it was 111%; in the assay with SNB-75 CNS, 102%; with SNB-19 CNS, 98.1%; with U251 CNS, 96.9%; in the assay with PC-3 prostate, 101%. Besides, the growth in the assay on SK-MEL-5 melanoma was 102%; in the assay on UACC-62 melanoma, 95.5%; in the assay on LOX IMVI melanoma, 97.5%; with SK-MEL-28 melanoma it was 104%; in the assay on SK-MEL-2 melanoma it was 113%; in the assay on EKVX NSCLC, 105%. Further, the growth in the assay with SN12C renal was 95.2%; with UO-31 renal, 78%; in the assay on TK-10 renal it was 109%; in the assay with ACHN renal it was 97.2%; with CAKI-1 renal it was 96.1%; with A498 renal, 141%. The growth with CCRF-CEM leukemia was 94.7%; in the assay with MOLT-4 leukemia, 108%.
